Test results taken from PubChem BioAssay.
Records with an inconclusive call do not appear. Activity calls are given as the source filed them.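 The calls were made as follows, unless noted: active = growth inhibition above 25% in both replicates, a cutoff set 3 SD above the mean; inconclusive = above 25% in only one replicate; inactive = the rest.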

Legend:
[1] = Her2 expression decrease, cell viability multiplex – SKBR3 breast tumor cells, AlphaScreen, ATP viability, primary screen (AID 461;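 active = Her2 level under about 52% in both replicate screens, with viability over 70% of control, limit read from the data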;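 as to Her2 level: lower value means less Her2 protein in the cells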;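 as to viability: percent of carrier control wells set as 100% viability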); settings: SKBR3 Her2 protein level, 18-24 h, measured here: SKBR3 viability, ATP luminescence, at 10 µM
[2] = molecular target: Receptor tyrosine-protein kinase erbB-2 (Homo sapiens) (UniProt P04626); test: as above; settings: 18-24 h, at 10 µM, stronger effect = lower value
Sequence of Receptor tyrosine-protein kinase erbB-2 (Homo sapiens) (P04626 whole entry, looked up): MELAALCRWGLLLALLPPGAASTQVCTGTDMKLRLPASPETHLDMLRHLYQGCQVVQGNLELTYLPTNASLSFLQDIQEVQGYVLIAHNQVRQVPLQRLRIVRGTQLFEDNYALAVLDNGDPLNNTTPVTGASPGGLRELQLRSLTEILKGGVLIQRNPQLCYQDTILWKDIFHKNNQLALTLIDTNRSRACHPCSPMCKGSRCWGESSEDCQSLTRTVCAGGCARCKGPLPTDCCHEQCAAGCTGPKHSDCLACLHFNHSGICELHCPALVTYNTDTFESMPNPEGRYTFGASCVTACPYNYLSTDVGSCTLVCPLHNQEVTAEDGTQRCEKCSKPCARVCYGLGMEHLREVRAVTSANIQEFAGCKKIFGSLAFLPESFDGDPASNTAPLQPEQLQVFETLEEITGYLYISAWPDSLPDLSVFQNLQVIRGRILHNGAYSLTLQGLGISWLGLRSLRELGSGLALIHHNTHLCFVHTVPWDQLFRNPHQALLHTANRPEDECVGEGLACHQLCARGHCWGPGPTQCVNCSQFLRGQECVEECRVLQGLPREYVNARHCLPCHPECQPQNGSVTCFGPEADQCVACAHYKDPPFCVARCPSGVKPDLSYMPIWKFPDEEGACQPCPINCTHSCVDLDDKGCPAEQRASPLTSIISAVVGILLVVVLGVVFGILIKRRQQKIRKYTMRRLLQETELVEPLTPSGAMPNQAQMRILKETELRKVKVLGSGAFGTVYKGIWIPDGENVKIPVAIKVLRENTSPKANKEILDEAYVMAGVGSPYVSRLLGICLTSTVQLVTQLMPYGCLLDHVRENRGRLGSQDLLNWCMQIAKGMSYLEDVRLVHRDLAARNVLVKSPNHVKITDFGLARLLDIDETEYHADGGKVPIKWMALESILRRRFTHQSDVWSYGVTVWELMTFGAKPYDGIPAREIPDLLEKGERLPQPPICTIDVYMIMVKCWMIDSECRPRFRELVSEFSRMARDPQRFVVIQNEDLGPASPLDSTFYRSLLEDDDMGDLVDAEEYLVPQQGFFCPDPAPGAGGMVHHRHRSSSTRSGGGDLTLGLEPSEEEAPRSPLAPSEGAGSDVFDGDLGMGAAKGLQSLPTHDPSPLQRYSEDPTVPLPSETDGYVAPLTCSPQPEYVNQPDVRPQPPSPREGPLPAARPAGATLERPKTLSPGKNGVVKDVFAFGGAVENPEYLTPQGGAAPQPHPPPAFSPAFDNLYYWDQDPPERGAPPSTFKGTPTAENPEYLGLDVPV

[3] = reduced viability of SK-BR-3 breast cancer cells – cell-based, 24 h, human, pilot screen (AID 572;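 active = viability at or below 10% of carrier control in both of two separate runs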;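 also: compound exposure lasted between 18 and 24 h rather than exactly 24 h; 100% = carrier-treated control wells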); settings: SK-BR-3 viability, CellTiter-Glo luminescence, at 10 µM, stronger effect = lower value
[4] = HUVEC growth inhibition – cell-based, human, primary screen (AID 575;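 active = viability at or below 30% in both replicate assays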;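 also: 100% = median of untreated cell wells with 0.1% DMSO on each plate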); settings: HUVEC proliferation, CellTiter-Glo luminescence, 72 h; at 10 µM; stronger effect = lower value
[5] = H69AR cell proliferation blockers – human, duplicate replicates, primary screen (AID 580;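 active = viability at or under a set limit in both replicates, limit being median viability minus 3 SD, cut at about 48% in these data, passing the limit was not always enough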;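 also: 100% = mean luminescence of untreated wells and 0% = no signal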); settings: H69AR lung tumor cells viability, ATP luminescence, 72 h; at 10 µM; stronger effect = lower value
[6] = MRP1 drug-resistance reversers in H69AR cells – cell-based, doxorubicin co-treatment, pilot screen (AID 601;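 active = viability loss from added drug above about 55%, and viability with drug at most 40%, in both replicates, limit read from the data, passing the limit was not always enough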); settings: CellTiter-Glo, 72 h, at 10 µM; for differential viability (reversal): stronger effect = higher value
[7] = yeast transport mutant growth inhibition pilot in 384-well plates, post-Golgi transport modulator project (AID 636; in the data active = inhibition above about 31%); settings: absorbance 615 nm, about 18 h, stronger effect = higher value
[8] = growth suppression of yeast trafficking mutant, preliminary HTS, modulators of trafficking downstream of Golgi apparatus project, 1536-format plate, OD 615 nm (AID 637; in the data active = inhibition above about 30%); settings: yeast transport mutant growth, absorbance 615 nm, 18 h; stronger effect = higher value
[9] = S. cerevisiae growth inhibition in permissive medium (OD615), pilot counter-assay for S. cerevisiae lifespan shortening project, permissive growth control (AID 705); settings: OD615, 24 h, at 10 µM, stronger effect = higher value
[10] = S. cerevisiae growth inhibition in restrictive medium, OD615, pilot screen, restrictive growth control, yeast lifespan reduction project (AID 706;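 active = growth inhibition above a set limit, 3 SD over mean compound inhibition, in both replicates, cut at about 43% in these data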;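 also: modified DeaD lifespan yeast strain shifted to restrictive glucose medium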); settings: OD615, 48 h, at 10 µM, stronger effect = higher value
[11] = doxorubicin toxicity protection in MRP-1 cells – H69AR cells, CellTiter-Glo, duplicate, MRP-1 activator project, pilot screen (AID 807;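 active = viability increase at or above a cutoff of the median across tested compounds plus 3 SD, cut at about 8.5% in these data, passing the limit was not always enough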;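 also: compound pretreatment 18-22 h then 72 h combined with doxorubicin; 0% = doxorubicin alone and 100% = vehicle without doxorubicin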); settings: H69AR viability with doxorubicin, CellTiter-Glo luminescence; at 10 µM; stronger effect = higher value
[12] = viability of HCT116 without oncogenic beta-catenin – human colon tumor cells, pilot screen (AID 823;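 active = cell viability at or below a set limit in both duplicate runs, the limit being the all-compound median minus 4 SD, cut at about 23% in these data, passing the limit was not always enough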;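 also: 0% = wells killed by 20 µM Hyamine and 100% = untreated DMSO cell wells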); settings: HCT116 beta-catenin knockout viability, CellTiter-Glo, 60 h; at 10 µM; stronger effect = lower value
[13] = viability of PTEN-null HCT116 cells – cell-based, HCT116 clonal line, CellTiter-Glo, pilot screen (AID 824;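 active = viability at or below 27.92% in each of two runs, the all-compound median minus 4 SD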;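 also: 0% = 20 µM Hyamine control and 100% = vehicle cell control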); settings: HCT116 PTEN-deleted viability, 60 h, at 10 µM, stronger effect = lower value
[14] = RAM pathway blockade in budding yeast – dse1pr::URA3 reporter, 5-FOA selection, pilot screen (AID 869;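 active = inhibition over a set limit, the all-compound mean plus 3 SD, in both replicate runs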;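 also: 0% = DMSO wells with no growth and 100% = 10 µM 1-NA-PP1 with full growth; RAM network block rescues cells from 5-FOA so hits raise OD615 growth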); settings: S. cerevisiae dse1pr::URA3 5-FOA growth, OD615, 2 d; at 10 µM; stronger effect = higher value; strain carries analog-sensitive mutant Cbk1 kinase
[15] = RAM signaling pathway blockade in yeast – S. cerevisiae, Pdr1DBD-CYC8 efflux-inhibited sensitized strain, primary screen (AID 1298;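 active = RAM network inhibition above 8.4% in each of two replicates, 3 SD over the compound average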;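 also: 0% = DMSO untreated cells without growth and 100% = 10 µM 1-NA-PP1 full growth; higher means more yeast growth rescued from 5-FOA killing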); settings: S. cerevisiae cbk1-as DSE1-URA3 strain, 5-FOA growth OD615, 2 d; at 50 µM; stronger effect = higher value
[16] = H69AR cells + 2 uM doxorubicin, measured here: viability with 2 uM doxorubicin, stronger effect = lower value
[17] = H69AR cells, compound alone cytotoxicity

Row | SMILES | viability [1] [%] | Her2 level [2] | viability [3] | viability [4] | viability [5] | differential viability (reversal) ([6]; H69AR cells + 2 uM doxorubicin) | viability [6, 16] [%] | viability [6, 17] [%] | inhibition [7] | inhibition [8] | growth inhibition [9] | growth inhibition [10] | viability increase [11] | viability [12] | viability [13] | inhibition [14] | RAM network inhibition [15]
1 | O=C(c1ccc2nc(N3CCCCC3)sc2c1)N1CCN(c2ccccn2)CC1 | 87 | 102% (inactive) | 87% (inactive) | 68.1% (inactive) | 102% (inactive) | 2.3% (inactive) | 100 | 102 | -1.54% (inactive) | 1% (inactive) | 2.65% (inactive) | -0.825% (inactive) | 0.27% (inactive) | 106% (inactive) | 98.6% (inactive) | 2.38% (inactive) | -1.58% (inactive)
2 | CC(C)(C)NC(=O)CSc1nnc(-c2ccccn2)n1-c1ccccc1 | 98.5 | 126% (inactive) | 98.5% (inactive) | 105% (inactive) | 91.9% (inactive) | 0.06% (inactive) | 91.9 | 91.9 | -5.2% (inactive) | -3% (inactive) | -14% (inactive) | -6.57% (inactive) | -0.63% (inactive) | 100% (inactive) | 92.9% (inactive) | 0.43% (inactive) | 1.1% (inactive)
3 | COc1ccc(-c2nc(C)c(C(C)=O)n2O)cc1OC | 89 | 112% (inactive) | 89% (inactive) | 91% (inactive) | 94.9% (inactive) | 9.6% (inactive) | 85.3 | 94.9 | -2.05% (inactive) | -8.33% (inactive) | -5.41% (inactive) | 6.06% (inactive) | -1.91% (inactive) | 96.5% (inactive) | 90.1% (inactive) | 1.42% (inactive) | 2.4% (inactive)
4 | CCCSc1nnc2nc3c(nn12)c1ccccc1n3C | 86 | 85.5% (inactive) | 86% (inactive) | 98.9% (inactive) | 89.3% (inactive) | 2.42% (inactive) | 86.9 | 89.3 | -0.27% (inactive) | 7.21% (inactive) | 3.75% (inactive) | 2.38% (inactive) | -4.48% (inactive) | 105% (inactive) | 97% (inactive) | 1.27% (inactive) | 0.96% (inactive)
5 | Nc1nc2n(n1)C(c1cccc(Br)c1)CC(c1ccccc1)N2 (stereo not drawn) | 93.5 | 103% (inactive) | 93.5% (inactive) | 82% (inactive) | 88.8% (inactive) | -9.83% (inactive) | 98.7 | 88.8 | -3.33% (inactive) | 0.83% (inactive) | -6.41% (inactive) | 12.7% (inactive) | -1.81% (inactive) | 97.1% (inactive) | 86% (inactive) | 1.22% (inactive) | 12.1% (inactive)
6 | CCCc1cc(C(=O)Nc2sc(C)c(C)c2C(=O)OCC)no1 | 86 | 79% (inactive) | 86% (inactive) | 85.8% (inactive) | 92.6% (inactive) | 0.625% (inactive) | 92 | 92.6 | -1.79% (inactive) | 1.17% (inactive) | -10.7% (inactive) | 2.83% (inactive) | 2.07% (inactive) | 102% (inactive) | 97.9% (inactive) | 3.55% (inactive) | 7.13% (inactive)
7 | CCOC(=O)N1CCN(c2cc(=O)n(-c3ccccc3Cl)c(=O)[nH]2)CC1 | 98.5 | 124% (inactive) | 98.5% (inactive) | 100% (inactive) | 86.9% (inactive) | -3.22% (inactive) | 90.1 | 86.9 | 0.27% (inactive) | 12.5% (inactive) | -9.94% (inactive) | -0.995% (inactive) | 1.69% (inactive) | 96.8% (inactive) | 105% (inactive) | 0.77% (inactive) | 4.58% (inactive)
8 | COc1ccc(-c2nc(CSCC(=O)NCc3ccc4c(c3)OCO4)c(C)o2)cc1OC | 98 | 108% (inactive) | 98% (inactive) | 92.9% (inactive) | 84.9% (inactive) | -7.12% (inactive) | 92 | 84.9 | -4% (inactive) | 1.5% (inactive) | -13.4% (inactive) | -12.2% (inactive) | -3.57% (inactive) | 84.7% (inactive) | 74.1% (inactive) | 0.57% (inactive) | 6.3% (inactive)
9 | N#CC(C(=O)Nc1ccccc1)=C1CCCCC1 | 99 | 89.5% (inactive) | 99% (inactive) | 85.5% (inactive) | 109% (inactive) | 14.8% (inactive) | 94.2 | 109 | -4.67% (inactive) | -3.55% (inactive) | -25.1% (inactive) | -18.8% (inactive) | 1.71% (inactive) | 91.2% (inactive) | 102% (inactive) | 1.52% (inactive) | 4.92% (inactive)
10 | O=C1c2ccccc2C(Nc2ccc3c(c2)OCO3)N1Cc1ccc2c(c1)OCO2 (stereo not drawn) | 86 | 81.5% (inactive) | 86% (inactive) | 50% (inactive) | 83.4% (inactive) | -3.75% (inactive) | 87.1 | 83.4 | -0.27% (inactive) | 1.83% (inactive) | -0.885% (inactive) | -1.48% (inactive) | -0.78% (inactive) | 76.8% (inactive) | 70.1% (inactive) | 1.67% (inactive) | 4.17% (inactive)
11 | CCOC(=O)c1sc2nc(NC(=O)COc3ccccc3)sc2c1C | 78.5 | 123% (inactive) | 78.5% (inactive) | 74.1% (inactive) | 69.4% (inactive) | -10% (inactive) | 79.5 | 69.4 | 3.72% (inactive) | -0.33% (inactive) | -2.58% (inactive) | -19.8% (inactive) | 1.51% (inactive) | 109% (inactive) | 98.4% (inactive) | 2.67% (inactive) | 0.88% (inactive)
12 | CCn1c(-c2cc(Br)ccc2O)n[nH]c1=S | 99 | 88.5% (inactive) | 99% (inactive) | 107% (inactive) | 98% (inactive) | 0.39% (inactive) | 97.6 | 98 | -4.59% (inactive) | 3.02% (inactive) | -10% (inactive) | -14.2% (inactive) | -1.24% (inactive) | 98.9% (inactive) | 96.8% (inactive) | 1.45% (inactive) | 0.78% (inactive)
13 | CC(=O)NC(CCS(C)(=O)=O)C(=O)Nc1cccc(C)c1C (stereo not drawn) | 89.5 | 93.5% (inactive) | 89.5% (inactive) | 86.8% (inactive) | 75.9% (inactive) | -15.4% (inactive) | 91.3 | 75.9 | -5.2% (inactive) | 4.33% (inactive) | -7.1% (inactive) | -8.2% (inactive) | 0.19% (inactive) | 105% (inactive) | 100% (inactive) | 0.395% (inactive) | 3.33% (inactive)
14 | COc1ccc(-c2nc3c(c(SCC(=O)N4CCOCC4)n2)COC(C)(C)C3)cc1 | 111 | 113% (inactive) | 111% (inactive) | 85.5% (inactive) | 89.2% (inactive) | -2.95% (inactive) | 92.1 | 89.2 | -2% (inactive) | 13.8% (inactive) | 2.8% (inactive) | -4.27% (inactive) | -1.69% (inactive) | 101% (inactive) | 103% (inactive) | 0.94% (inactive) | 2.02% (inactive)
15 | Cc1[nH]nc2c1C(=O)CC(C)(C)C2 | 95.5 | 100% (inactive) | 95.5% (inactive) | 100% (inactive) | 89% (inactive) | 5.23% (inactive) | 83.7 | 89 | -1.67% (inactive) | -10.3% (inactive) | 2.65% (inactive) | -3.72% (inactive) | -4.31% (inactive) | 95.8% (inactive) | 94% (inactive) | 1.44% (inactive) | 1.23% (inactive)
16 | CCCCc1cc2c(c(NC(C)=O)n1)c(=O)oc1ccccc12 | 112 | 99% (inactive) | 112% (inactive) | 80.6% (inactive) | 77.9% (inactive) | -8.33% (inactive) | 86.2 | 77.9 | -3.47% (inactive) | -4% (inactive) | -9.7% (inactive) | -4.55% (inactive) | -4.33% (inactive) | 94.8% (inactive) | 87.8% (inactive) | 1.68% (inactive) | 3.84% (inactive)
17 | Cc1cccc(C)c1OCc1nnc(SCC(=O)Nc2ccccc2F)o1 | 95.5 | 101% (inactive) | 95.5% (inactive) | 108% (inactive) | 83% (inactive) | -7.2% (inactive) | 90.2 | 83 | -5.2% (inactive) | -5.17% (inactive) | -12.4% (inactive) | -9.96% (inactive) | -1.03% (inactive) | 98.8% (inactive) | 98.1% (inactive) | 3.38% (inactive) | 3.85% (inactive)
18 | Cc1ccnc(NC(=O)C2CCCN(S(=O)(=O)c3cnc[nH]3)C2)c1 (stereo not drawn) | 95.5 | 104% (inactive) | 95.5% (inactive) | 94.7% (inactive) | 105% (inactive) | 8% (inactive) | 97.4 | 105 | 0.8% (inactive) | -2.79% (inactive) | 1.41% (inactive) | -5.85% (inactive) | -1.81% (inactive) | 97.3% (inactive) | 96.1% (inactive) | 0.925% (inactive) | 3.67% (inactive)
19 | O=C(Cn1cc2c(n1)CCCC2)NCCc1ccccc1 | 105 | 100% (inactive) | 105% (inactive) | 103% (inactive) | 88.4% (inactive) | -22.7% (inactive) | 111 | 88.4 | -1.6% (inactive) | -4.33% (inactive) | -2.47% (inactive) | -9.12% (inactive) | -0.17% (inactive) | 106% (inactive) | 95.3% (inactive) | 1.38% (inactive) | 1.42% (inactive)
